Source: the OligoGym collection

What follows are sequences tested against ODF3L1 (assay: pooled miR-30 sensor sort-seq; sequence = guide strand). Conditions: shRNA.
Further: reference of the scale not given here.

Row | Sequence | sensor-assay potency score (higher = more potent)
1 | TGTCATGATCTATGTAGCCCGT | -0.612
2 | ATCTTCTCAAAGTAGTACTGGC | -0.892
3 | TAGCAGGGAGCAGCTCGGCTGA | -1.48
4 | TGATCTATGTAGCCCGTGCAGG | -1.19
5 | TTGAACATGGAGATGTCATGAT | 0.585
6 | TCATGATCTATGTAGCCCGTGC | -0.361
7 | TCCTTGTAGAACCAGTTCTTGT | -1.85
8 | TCTGCTACTAGAAATCTTGGTC | 0.655
9 | TTGAGGTCCATCACTCTGTATG | -1.32
10 | TTGTGCACAGTGACCTGCTGGA | 0.448

What follows are sequences tested against ODF4 in the same assay as above. Conditions: shRNA.

Row | Sequence | sensor-assay potency score (higher = more potent)
11 | TAGCAAAGGATCGCGCAGGTGA | -0.209
12 | TTCTACTGAGCCGAAACTGCTG | -0.397
13 | TCTTCTACTGAGCCGAAACTGC | -1.39
14 | TCTACTGAGCCGAAACTGCTGC | 0.472
15 | TATAGGATAAGCACCAGCCAAC | -1.15
16 | TCTCTTTCTCCTTCTGACCTGG | -0.166
17 | TTCCAGGTCTCTGATGTTGGTC | -1.05
18 | TCTGTGATCGTCTGTGCCCTTG | -0.736
19 | TTGGTCTCTTTCTCCTTCTGAC | -0.95
20 | TTGAAGTAGCAAAGGATCGCGC | 0.0925

What follows are sequences tested against OGDHL in the same assay as above. Conditions: shRNA.

Row | Sequence | sensor-assay potency score (higher = more potent)
21 | TTCTTGGTCATGTCCGCACGGC | -0.866
22 | TAAGCCTCCTCACAGATCCGGT | -0.839
23 | TTCTACTTTGGTACACATGAGC | -0.678
24 | TTGAATCTACAGATAAGCGAGG | -0.941
25 | TTCAGCACAGGCACCTGTCTGT | 0.114
26 | TTCATAGGCACACACGTCCTGC | -1.24
27 | TTGACCACGATCCAGTTGCAGT | -1.4
28 | TACATCTCCTCCATGTAACTGG | -0.405
29 | TTTGAATCTACAGATAAGCGAG | -0.201
30 | TTGCTCATCTGCAGGAACCTTT | -0.719
31 | TGGAGAACTGCATCACACCAGG | -1.03
32 | TACTTTGGTACACATGAGCTGT | -0.325

The sequences below were run against OLFML2A in the same assay as above. Conditions: shRNA.

Row | Sequence | sensor-assay potency score (higher = more potent)
33 | TTGTACATGTTACTCCAGCGGC | -0.677
34 | TTGAGTTTCTCCATCTTCCACT | -0.593
35 | TAACTTTTAAAAATCAGCCTAT | -0.201
36 | TTTCCATAGTAGTAGTTGGTGA | -0.818
37 | TTGTAGTAGGTGAAGCCCCGGA | -0.647
38 | TACTTGATGATGTTCTTGGTGA | 0.197
39 | TTCAAACATACAGACATCCAGG | -0.00393
40 | TAGCTTGTACATGTTACTCCAG | -0.555
